CBFb RUNX1 block: qHTS Assay for Compounds Blocking the Interaction Between CBF-beta and RUNX1 for the Treatment of Acute Myeloid Leukemia. AlphaScreen CBFb-His/RUNX1-biotin binding, biochemical. Potency, µM (series often up to 59.8 µM), inactives show at the highest dose activity, negative = inhibition, usual class: inhibitors. 230,000 tested, under 10 active. AID 1477, 2009; note: % of control where 0% means no effect
Target sequence (Q01196 whole entry, looked up): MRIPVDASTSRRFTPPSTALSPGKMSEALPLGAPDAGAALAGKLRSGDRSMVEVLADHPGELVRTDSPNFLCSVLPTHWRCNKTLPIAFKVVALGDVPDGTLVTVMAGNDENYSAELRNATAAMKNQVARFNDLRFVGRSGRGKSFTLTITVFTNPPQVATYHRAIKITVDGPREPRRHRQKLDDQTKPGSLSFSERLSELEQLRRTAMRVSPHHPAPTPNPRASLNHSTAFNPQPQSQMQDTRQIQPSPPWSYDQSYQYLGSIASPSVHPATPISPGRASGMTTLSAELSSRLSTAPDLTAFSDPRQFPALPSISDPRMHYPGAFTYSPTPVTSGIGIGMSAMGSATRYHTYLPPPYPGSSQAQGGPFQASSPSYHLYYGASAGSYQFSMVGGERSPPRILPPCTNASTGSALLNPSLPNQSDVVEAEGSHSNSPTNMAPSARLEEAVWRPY
Target sequence (Q13951 whole entry, looked up): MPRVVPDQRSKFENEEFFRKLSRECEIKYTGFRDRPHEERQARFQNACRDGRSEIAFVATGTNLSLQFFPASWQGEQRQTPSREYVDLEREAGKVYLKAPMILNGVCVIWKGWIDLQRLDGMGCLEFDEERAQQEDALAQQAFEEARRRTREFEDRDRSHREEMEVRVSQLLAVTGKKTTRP
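Proteins preincubated together for 20 min at RT before compound addition; 15 min later, nickel and streptavidin beads were added and left 90 min prior to AlphaScreen measurement.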
MBNL1-CUG inh: qHTS Assay for Inhibitors of MBNL1-poly(CUG) RNA binding. Potency, µM (series often up to 57.5 µM), inactives show at the highest dose activity change, negative = inhibition, actives largely listed as inhibitors. Muscleblind-like protein 1 (Homo sapiens), Q9NR56. hit rate 0.036% among 280,000. AID 2675, 2010. TR-FRET MBNL1-His/biotin-(CUG)12 binding, 665/545 ratio; active = well fitted inhibition curve with a large enough effect in the signal ratio, with a control signal flat, not every such curve was filed as active; inconclusive = small, poorly fitted or top-dose-only effect, or effect the other way, or a change in a side signal; inactive = no such curve, though single readings can be large or run the other way; the % refers to the signal ratio; note: potency is the fitted concentration of half-maximal effect; % is set by controls: 0 for no effect and ±100 for the full control effect
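Ratiometric TR-FRET (665 over 545 nm, excitation 340 nm) tracks disruption of MBNL1-His/biotin-(CUG)12 complex after 60 min at room temperature, with compounds at 92 nM to 58 uM final.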
a7 integrin act: qHTS for Activators of Integrin-Mediated Alleviation for Muscular Dystrophy; AID 624291, 2012; hit rate 0.064% among 350,000; alpha7betagal myoblasts, beta-gal FDG fluorescence, 48 h; Potency, µM (titrated, usually from 38.3 µM), inactives show top-dose activation, most hits filed as activators;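 note: potency is the fitted concentration of half-maximal effect; 100% = response of the positive control SU9516; nearly all actives have a fitted effect of over 60% in size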
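Alpha7betagal+/- myoblasts (passage 13) were plated 16-24 hr, then exposed to compounds (1:260 dilution of DMSO stock) for 48 hours at 37C. After MPER lysis, β-galactosidase reporter activity was read as FDG fluorescence (ex 480/em 540) after 30 minutes.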
D3 ag: qHTS of D3 Dopamine Receptor Agonist: qHTS. D3R DiscoveRx beta-arrestin cells, luminescence, 90 min. max activation, %. AID 652048, 2013. hit rate 0.58% among 410,000; in the data active = max activation above about 30%; note: 0% is about no effect
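Cells at 1500/well, incubated overnight, then treated with pinned compounds (dopamine as control) for 90 min at 37 degrees C. DiscoveRx reagent added for 30 - 60 minutes at room temperature; luminescence read.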
PTHR1 ag: qHTS for PTHR1 Agonists: Primary Screen | hit rate 0.075% among 410,000 | Potency, µM (series often up to 115 µM), for the others: top-dose activation, actives largely listed as activators | HEK293 GP2 PTHR1 cells, GloSensor cAMP luminescence, 1 h | Parathyroid hormone/parathyroid hormone-related peptide receptor (Homo sapiens), Q03431; note: potency is the fitted concentration of half-maximal effect; nearly all actives have a fitted effect of over 55% in size
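HEK-293-derived GP2 cells expressing PTHR1 and a GloSensor cAMP reporter, 3,000/well, plated overnight, given luciferin plus IBMX (each 0.5 mM as added) for 1 h at 37 °C, then compound for 1 h at 37 °C. Luminescence was read after 15 min at room temperature.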
D3 antag: qHTS of D3 Dopamine Receptor Antagonist: qHTS | max response, negative = inhibition, % | hit rate 2.5% among 360,000 | D(3) dopamine receptor (Homo sapiens), P35462 | D3R cells, DiscoveRx beta-arrestin luminescence, antagonist mode; active compounds read low; in the data active = max response below about -50%; inconclusive = no clear call, values can overlap the other calls; note: % is set by controls: 0 for no effect and ±100 for the full control effect
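Cells plated overnight at 1500 cells/well, then exposed to library compounds with dopamine controls for 90 minutes at 37 degrees C. DiscoveRx reagent added for 30–60 minutes at room temperature; luminescence read, quantitative HTS format.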
Starred values were filed as active, the others as inactive; i = inactive; ? = inconclusive; . = no result given; ! = not confirmed by another sample; [ ] = dose if it differs, or a comment. Sampled rows, rich in hits. Any-hit rate of the full collection: about 2.8%. Unless noted, calls come from the whole dose curve; as a rule, active = well fitted curve in the direction sought with a large enough effect; inconclusive = small, poorly fitted or top-dose-only effect, or another doubt; inactive = no such curve, though single readings can be large; an effect the other way counts as inactive or inconclusive.

SMILES | CBFb RUNX1 block | MBNL1-CUG inh | a7 integrin act | D3 ag | PTHR1 ag | D3 antag
C[C@H](O)[C@@H]1C(=O)N2CCc3ccc(N4CCN(C)CC4)cc3[C@@H]2C[C@@H]1N(C)C(=O)c1ccc(C#N)cc1 | . | . | 21% | 16 | i | 0
Cc1cc(C(C)(C)C)cc(C)c1CC1=NCCN1 | 10% | -24% | . | 0 | -20% | -79*
Cc1cc(N2CCN(C3CCCCC3)CC2)nc2cccc(O)c12 | -4% | 4% | 20% | -10 | 18% | -84*
CN(C)CCC(=O)C(Cc1ccccc1)c1ccccc1 (stereo not drawn) | . | . | -54% | -13 | -4% | -112*
CCOc1ccc(NC(=O)c2cc3ccccc3cc2OC)cc1 | . | 15% | 5% | 5 | i | 20
COc1cccc(Nc2nc3cc(C)ccc3nc2NS(=O)(=O)c2ccc(Cl)cc2)c1 | . | . | . | 43* | -28% | .
O=[N+]([O-])c1ccc(/C=N/N=C/c2ccc([N+](=O)[O-])o2)o1 | -16% | ? | -26% | -35 | -39% | -81*
O=C1CCCC2=C1C(c1ccc(Br)cc1)c1c([nH]c(=S)[nH]c1=O)N2 (stereo not drawn) | ? | -5% | -7% | 3 | -8%[57.5 µM] | -80*
CC(C)(C)NC(=O)CSc1nnc(C2CC2)n1-c1ccccc1 | -2% | -3% | 42% | 8 | i | 9
NC(=O)c1ccc[n+]([C@@H]2O[C@H](COP(=O)([O-])OP(=O)(O)OC[C@H]3O[C@@H](n4cnc5c(N)ncnc54)[C@H](O)[C@@H]3O)[C@@H](O)[C@H]2O)c1 | . | . | . | 8 | . | .
C=CCNC(=O)NC(=O)COC(=O)CNS(=O)(=O)c1ccc(F)c(F)c1F | 22% | 3% | -9% | -3 | i | -11
Fc1ccc(NC(=S)NN=C2CCCCCC2)cc1 | 0% | -6% | -18% | -6 | -6%[57.5 µM] | -150*
NC(=O)NC(CC(=O)OCC(=O)Nc1nnc(-c2ccccc2)o1)c1ccc(Cl)cc1 (stereo not drawn) | . | . | 3% | 5 | -8% | 20
CCCCn1nnnc1C(c1cccc2ccccc12)N1CCN(C/C=C/c2ccccc2)CC1 (stereo not drawn) | . | . | . | -13 | -23% | -107*
N/C(=N\OC(=O)CSc1ccccc1)c1ccncc1 | . | 3% | -20% | 8 | -1% | 0
CCn1c(CNc2cccc(C(F)(F)F)c2)n[nH]c1=S | 7% | -3% | 7% | -21 | -13% | -4
COc1cccc(C(=O)Nc2ccc(C(=O)c3ccccc3)cc2)c1 | . | -5% | 0% | 3 | -27% | 1
CC(C)N1CCC(N2CCN(CC#Cc3ccccc3)CC2CCO)CC1 (stereo not drawn) | 14% | 7% | -33% | 2 | -17% | -7
Cc1[nH]n(-c2ccccc2)c(=S)c1C=Nc1cccc([N+](=O)[O-])c1 | -2% | ? | -10% | -5 | i | -100*
O=C(CCc1ccc(O)c(O)c1)NNC(=S)Nc1ccc(Br)cc1Cl | 0% | -1% | 9% | 37* | -25% | ?
CN(CC1CCN(CCc2cccc(C(F)(F)F)c2)CC1)C(=O)c1ccc(F)cc1F | . | -5% | 0% | -27 | -35% | -69*
CC(=O)NS(=O)(=O)c1ccc(NC(=O)c2ccc(Cl)cc2[N+](=O)[O-])cc1 | 0% | ? | ? | 4 | i | 14
O=C(CCN1CCN(c2ccc([N+](=O)[O-])cc2)CC1)c1ccc(Cl)cc1 | . | 9% | -52% | -9 | -23% | -17
Cc1nnc(N2C(=O)C(O)=C(C(=O)c3ccco3)C2c2ccc(C(C)(C)C)cc2)s1 (stereo not drawn) | -6% | 89% | -7% | -18 | i | -83*
CCn1c(CNc2ccccc2Cl)nnc1SCCN1CCCCC1 | 4% | 15% | -11% | -7 | i | -60*
SMILES | CBFb RUNX1 block | MBNL1-CUG inh | a7 integrin act | D3 ag | PTHR1 ag | D3 antag
CC(=O)NC(CC(C)C)C(=O)NC(Cc1ccccc1)C(N)=O (stereo not drawn) | 8% | 1% | 5% | 30* | -15% | 9
N#Cc1ccccc1OCCCN1CCC(C(O)(c2ccccc2)c2ccccc2)CC1 | . | . | . | -18 | i | -96*
O=C(CC(NC(=O)C(F)(F)F)c1ccccc1)Nc1nnc(CCc2ccccc2)s1 (stereo not drawn) | 1% | -13% | ? | -3 | -6% | -6
O=C(CNC(=O)c1ccc(Br)o1)OCC(=O)c1cccc([N+](=O)[O-])c1 | -1% | ? | -3% | -12 | i | 0
c1ccc(Nc2nc(NCc3ccco3)c3ccccc3n2)cc1 | -2% | -4% | -41% | 3 | -19% | -12
CCC(c1nnnn1Cc1ccccc1)N1CCN(C/C=C/c2ccccc2)CC1 (stereo not drawn) | . | . | . | -8 | -17% | -99*
CCN(CC)C(=O)C1CCCN(Cc2cccc(F)c2)C1 (stereo not drawn) | 6% | 7% | 12% | -6 | -8%[57.5 µM] | 15
CCN(CC)CCNCC(O)(c1ccc(Cl)cc1)c1ccc(Cl)cc1 | 20% | . | -64% | -25 | i | -60*
CC(C)c1ccccc1OCC(O)CN1CCN(S(=O)(=O)c2ccc([N+](=O)[O-])cc2)CC1 (stereo not drawn) | . | ? | ? | -18 | -24% | -55*
CC(=O)SCC(=O)N=c1sc2cc(F)ccc2n1C | 8% | 5% | 8% | 46* | i | 60
Cc1ccc(CC(=O)NCCN2CCOCC2)cc1 | . | -5% | 27% | 58* | -6% | -8
O=C(CSc1nnc(-c2ccco2)o1)NC(=O)C1COc2ccccc2O1 (stereo not drawn) | ? | -4% | 17% | 3 | i | -55*
O=C(Cn1c(SCC(=O)N2CCc3ccccc3C2)nc2ccccc21)NC1CCCC1 | -4% | -25% | -15% | -2 | i | -19
COCc1cc(C)[nH]c(=O)c1C#N | 7% | 4% | 2% | -10 | -5% | -53*
Nc1nc(NCc2ccccc2)nc(NCc2ccccc2)c1[N+](=O)[O-] | -3% | 7% | -1% | 32* | i | 7
Cn1c(=O)c2c(nc(CN3CCOCC3)n2CCCc2ccccc2)n(C)c1=O | -6% | -22% | 7% | 3 | i | 8
Cn1c(-c2ccc3ccccc3n2)nc2cnccc21 | 4% | ? | -10% | 12 | -85%[57.5 µM] | -59*
C=C(C)COc1ccc(-c2[nH]ncc2Oc2cccc(OC)c2)c(O)c1 | 7% | 8% | -44% | 1 | -3%[57.5 µM] | -56*
